High-throughput results deposited in PubChem BioAssay by several laboratories.
Sa RN4220 lethal – S. aureus RN4220 growth inhibition | OD600, 16 h | inhibition, % (test concentration not listed) | 330,000 compounds, 0.33% hits; in the data active means inhibition above about 85%;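 further: plate controls were untreated cells for no effect and reference antibiotic for full effect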
3CLpro inhibitor – SARS-CoV 3CLpro protease inhibition. recombinant SARS-CoV 3CLpro, quenched FRET peptide cleavage. AID 1706. inhibition, % at 6 µM. P0C6X7. 290,000 compounds, 0.14% hits; in the data active means inhibition above about 12%
PrPC surface inh – inhibitors of human cell surface prion protein PrPC. P04156. TR-FRET read-out. inhibition, % at 13.8 µM. 370,000 compounds, 0.43% hits. AID 720596; in the data active means inhibition above about 24%; further: 0% = median of the test wells and 100% = reference compound wells
Sa ugtP lethal – kills S. aureus RN4220 lacking UgtP | 330,000 compounds, 0.54% hits | growth inhibition, % (no concentration beside the values) | S. aureus RN4220 ugtP deletion, OD600 growth, 16 h; in the data active means growth inhibition above about 68%;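 further: plate controls were untreated wells for no effect and antibiotic for full effect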
VHR inh abs – inhibitors of human VHR1 phosphatase (DUSP3) | P51452 | 290,000 compounds, 0.52% hits | inhibition, % at 13.3 µM | recombinant VHR phosphatase, pNPP absorbance | AID 1654; in the data active means inhibition above about 50%
Target sequence (P51452 whole entry, looked up): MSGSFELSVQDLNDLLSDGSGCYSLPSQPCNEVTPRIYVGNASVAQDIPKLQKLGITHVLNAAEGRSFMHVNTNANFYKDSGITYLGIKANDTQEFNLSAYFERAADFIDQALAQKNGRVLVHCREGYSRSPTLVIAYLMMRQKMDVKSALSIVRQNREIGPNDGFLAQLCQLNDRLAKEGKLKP
BJeLR lethal – BJeLR cell viability loss; BJeLR (HRASV12) viability, CellTiter-Glo ATP luminescence, 48 h; inhibition, % (no concentration beside the values); 300,000 compounds, 0.17% hits; in the data active means inhibition above about 50%
* = called active by the depositor; / = no result given; ! = not active in a repeat. An excerpt weighted towards active compounds, which were near 1.4% of everything screened.

SMILES	Sa RN4220 lethal	3CLpro inhibitor	PrPC surface inh	Sa ugtP lethal	VHR inh abs	BJeLR lethal
Cc1ccc(-n2[nH]c(C)c(C=Nc3ccc4[nH]c(=O)[nH]c4c3)c2=O)cc1	/	-1.1	-6.5	/	1.9	25.7
Cc1ccccc1C(=O)/C(C#N)=N/Nc1c(C)n(C)n(-c2ccccc2)c1=O	29.9	3.9	23.4	2.0	51.3*	26.7
CCOc1ccc(Cc2c(Cl)nc(SC)nc2N(C)C)cc1	-7.2	0.3	5.8	93.2*	7.3	14.8
Cc1ccc(N=Cc2c(C)[nH]n(-c3nc4ccccc4[nH]3)c2=O)cc1	8.4	0.6	3.5	-5.7	11.1	103.3*
O=[N+]([O-])c1ccc(N=Nc2ccc(O)cc2O)cc1	98.6*	-3.4	-9.4	98.0*	26.4	28.3
O=C(NCc1ccccc1)C1=CC(c2csc3ccccc23)CC(OCCCCO)O1 (centres undefined)	0.3	/	/	3.9	/	/
CC(C)OC(=O)c1cc(NC(=S)Nc2ccc([N+](=O)[O-])cc2)cc(C(=O)OC(C)C)c1	100.0*	1.6	1.6	99.9*	5.1	-4.7
COC(=O)C(O)(c1ccc(NC(=S)NC(=O)c2ccccc2)cc1)C(F)(F)F (centres undefined)	-0.7	3.0	3.7	89.5*	5.0	9.7
CC1CC1C(=O)N1CCN(S(=O)(=O)c2cc(C(F)(F)F)cc(C(F)(F)F)c2)CC1 (centres undefined)	86.5*	/	5.3	96.1*	/	/
CSc1ccccc1NS(=O)(=O)c1ccc2c(c1)OCCO2	10.7	0.1	7.7	3.0	-6.0	-3.8
CCC(C)C(CNC(CNC)C(C)O)NCCc1ccc(OC)cc1 (centres undefined)	8.4	/	/	-0.7	/	/
CN1CCN(CCCNC(=O)c2ccc(NC(=O)C3=CSCCO3)cc2)CC1	1.2	0.7	-5.3	3.2	10.7	-4.3
COC(=O)CCC(=O)NC1CC(C)(C)Cc2c1cnn2-c1ccccc1 (centres undefined)	-1.4	-5.3	6.8	5.2	57.0*	1.6
CCn1c(SCC(=O)N(C)c2ccccc2)nc2c([nH]c3ccccc32)c1=O	5.4	-2.5	1.3	-0.9	53.4*	8.2
COc1cc(CCCN2CCNCC2Cc2cccc3ccccc23)cc(OC)c1OC (centres undefined)	1.4	/	/	1.0	/	/
O=C1CCC=CCC(CC(=O)N(CCO)Cc2ccccc2)C(=O)NCC(c2ccccc2)O1 (centres undefined)	5.5	/	/	5.1	/	/
Cc1ccc(Nc2nc(N)c([N+](=O)[O-])c(N3CCC(C)CC3)n2)cc1C	/	-1.1	-0.5	/	-7.4	-3.6
Cc1ccccc1-n1c(SCC(=O)NC(N)=O)nc2sc(-c3ccccc3)cc2c1=O	96.0*	-7.3	-5.4	98.7*	4.5	-6.5
COC(=O)Cn1c(=NC(=O)c2ccc([N+](=O)[O-])s2)sc2cc(Br)ccc21	99.3*	4.1	/	96.6*	-3.6	-3.0
CCN(C(=O)CN1C(=O)S/C(=C\c2cccc(OC)c2)C1=O)C1CCS(=O)(=O)C1 (centres undefined)	-0.3	-4.2	-8.8	0.2	52.3*	1.9
O=C1CCC(CN(Cc2ccccn2)Cc2nc(Cc3cccc(C(F)(F)F)c3)no2)N1 (centres undefined)	-4.9	/	/	-10.4	/	/
COc1ccc(NC(=O)c2ccccc2[N+](=O)[O-])cc1	-2.4	5.8	-6.1	-0.4	55.4*	2.2
O=C(CSc1n[nH]c(-c2ccccc2O)n1)N1CCCc2ccccc21	5.8	0.6	-2.2	-9.0	51.7*	-13.6
CC(=O)c1ccc(NC(=O)c2ccccc2Sc2ncnc3sc(C)c(C)c23)cc1	6.0	2.0	7.0	-0.4	10.5	-3.0
CCC(C)C(C(=O)N1CCN(C(=O)OC(C)(C)C)CC1)n1cc(CCCN=C(NC(=O)OC(C)(C)C)NC(=O)OC(C)(C)C)nn1 (centres undefined)	8.8	/	/	12.2	/	/
SMILES	Sa RN4220 lethal	3CLpro inhibitor	PrPC surface inh	Sa ugtP lethal	VHR inh abs	BJeLR lethal
C#CCOCCOCCOCCNc1nc(N2CCN(C(=O)CCCCCCCCCCNC(=O)C(CCCCN)n3cc(CCO)nn3)CC2)nc(N2CCN(C(=O)CCCCCCCCCCNC(=O)C(C(C)O)n3cc(C)nn3)CC2)n1 (centres undefined)	4.1	/	/	-30.7	/	/
Nc1ccc(S(=O)(=O)Nc2cnc3ccccc3n2)cc1	2.8	9.7	-2.1	91.0*	18.6	2.9
CCc1nc(NC(Cc2c[nH]c3ccccc23)C(=O)O)c2oc3ccccc3c2n1 (centres undefined)	4.4	/	/	3.5	/	/
O=C(O)Cn1c(-c2ccccc2)nc2ccccc21	-4.6	0.5	-8.3	4.3	50.8*	-4.2
c1ccc(Cn2nnnc2C(c2cccs2)N2CCc3ccccc3C2)cc1 (centres undefined)	2.6	2.5	/	-5.7	19.9	0.6
CCOC(=O)C1C2COc3ccc(Cl)cc3C2N2C(=O)c3ccc(Cl)cc3NC(=O)[C@@]12C (some centres undefined)	-7.2	/	/	-38.8	/	/
COc1ccc(-c2ccc(/C=C3/C(=N)N4C(C)=CSC4=NC3=O)o2)c([N+](=O)[O-])c1	5.9	-2.9	1.9	97.7*	13.3	-20.4
Cc1ccc(NC(=O)[C@H](Cc2c[nH]c3ccccc23)NC(=O)[C@@H]2Cc3ccccc3CN2)c(C)c1	1.4	-0.5	-4.7	-4.4	16.5	65.2*
Cn1c(N/N=C2\CCCc3ccccc32)nc2c1c(=O)n(Cc1ccc(F)cc1)c(=O)n2C	/	2.3	-1.7	/	59.9*	3.0
COc1ccc(C(C(=O)NCCC(C)C)N(CCO)C(=O)c2snc(C(N)=O)c2N)cc1 (centres undefined)	0.5	-3.2	-4.1	3.6	53.3*	-1.6
CN1CCC(N(C)c2ncnc3ccc(Br)cc23)CC1	2.6	0.8	11.6	9.2	-12.4	/
CC(C)N(CCNS(=O)(=O)c1ccc(Cl)cc1)C(C)C	0.9	-2.6	-4.4	1.1	7.3	3.6
Cc1cc(C)c2[nH]c(O)c(N=Nc3ccc(C(=O)O)cc3)c2c1	90.4*	0.0	-3.0	85.0*	22.4	-15.0
O=C(C=Cc1ccco1)Nc1ccc(Oc2ccc(Cl)cc2)cc1	-9.4	/	/	-29.1	/	/
Cc1ccc(N2C(=O)c3ccccc3C2=O)cc1	2.3	3.4	9.7	4.2	12.5	15.9
COc1ccc(C2Nc3ccccc3C(=O)N2NC(C)=O)c(OC)c1 (centres undefined)	1.1	-1.8	6.8	2.1	52.6*	1.8
Cc1ccc(OCCNC(=O)c2cc(=O)[nH]c3ccccc23)cc1	3.5	2.8	0.2	6.0	10.6	9.2
CC1CC(C)CN(S(=O)(=O)c2ccc(C(=O)NCCCn3ccnc3)cc2)C1 (centres undefined)	-0.8	-1.9	/	-6.1	1.0	108.9*
CCN1C(=O)C2C(c3ccc(-c4ccc5c(c4)OCO5)c(OC)c3)N[C@@](C)(C(=O)OC)C2C1=O (some centres undefined)	2.5	/	/	-1.8	/	/
CCc1ccc(NC(=O)[C@H](Cc2c[nH]c3ccccc23)NC(=O)[C@@H]2Cc3ccccc3CN2)cc1	1.7	2.6	0.1	-8.5	0.3	58.9*
COc1cccc(CNCC(O)COc2ccc(C(=O)c3ccccc3)cc2)c1 (centres undefined)	3.1	4.2	-7.0	1.2	52.0*	-2.6
CC/C(=N\NC(=O)C1CCCC1)c1ccc(Br)cc1	/	-2.7	-3.2	/	50.2*	3.6
CC(NCc1ccccc1)=C(C#N)C(=O)NCc1ccccc1	8.2	/	/	-6.4	/	/
